“And” between values parts separate entries of the source, which are not always exact repeats. Equal values may be shown once. Results filed as inconclusive are left out. The source made the active and inactive calls. The calls were made as follows, unless noted: active = hit-call score of the fitted dose curve at least 0.9, where 1 is the maximum; inconclusive = response in the unintended direction; inactive = score below 0.9.
What was measured:
[1] = TOX21_p53_BLA_p2_viability: Viability Assessment in the Tox21 HCT-116 p53 Agonism Beta-lactamase Assay, Phase 2 (AID 2283591);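 also: compound exposure lasted 16 h at 37 °C; actives lower the ATP signal meaning cytotoxicity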
Outline: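 Cytotoxicity readout: CellTiter-Glo ATP luminescence, 30 min at room temperature, after the beta-lactamase read. Cells were HCT116 exposed 16 h at 37C to compounds pin-transferred at 217-fold dilution from DMSO stocks.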

[2] = target: Cellular tumor antigen p53 (Homo sapiens) (UniProt P04637); assay: TOX21_p53_BLA_p2_ratio: Tox21 HCT-116 p53 Agonism Beta-lactamase Assay, Ratio, Phase 2 (AID 2283592)
Cellular tumor antigen p53 (Homo sapiens), sequence (P04637 whole entry, looked up): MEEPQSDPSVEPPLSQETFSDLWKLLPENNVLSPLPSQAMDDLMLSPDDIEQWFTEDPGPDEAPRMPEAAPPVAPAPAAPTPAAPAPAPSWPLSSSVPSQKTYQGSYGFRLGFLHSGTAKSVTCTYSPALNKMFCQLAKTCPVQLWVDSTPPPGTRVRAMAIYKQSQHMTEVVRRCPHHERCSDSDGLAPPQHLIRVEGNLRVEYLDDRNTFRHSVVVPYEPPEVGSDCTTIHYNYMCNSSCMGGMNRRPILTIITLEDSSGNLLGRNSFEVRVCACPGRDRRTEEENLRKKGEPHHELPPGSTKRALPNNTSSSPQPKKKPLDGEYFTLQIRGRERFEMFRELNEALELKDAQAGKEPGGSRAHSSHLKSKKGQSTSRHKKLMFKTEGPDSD
Outline: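 Ratio endpoint: beta-lactamase cleavage of CCF4-AM, blue (460 nm) over green (530 nm). HCT116 reporter line; 16 h treatment, 37C; substrate 2 h RT.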

[3] = TOX21_p53_BLA_p3_viability: Viability Assessment in the Tox21 HCT-116 p53 Agonism Beta-lactamase Assay, Phase 3 (AID 2283593);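 also: cells exposed to compound for 16 h before reading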
Outline: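 Cellular ATP was quantified by CellTiter-Glo luminescence, read after 30 min at room temperature. Beforehand, HCT116 cells (4000/well) received compound 5 h post-seeding, 217-fold diluted from DMSO, then incubated 16 h at 37C.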

[4] = target: Cellular tumor antigen p53 (Homo sapiens) (UniProt P04637); assay: TOX21_p53_BLA_p3_ratio: Tox21 HCT-116 p53 Agonism Beta-lactamase Assay, Ratio, Phase 3 (AID 2283596)
Outline: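 Cells were seeded at 4000/well, rested 5 h at 37C, then dosed with DMSO compound solutions (217-fold dilution) for 16 h. CCF4-AM substrate was loaded for 2 h at room temperature, and the 460/530 nm emission ratio was fitted for gain of signal versus DMSO.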

[5] = TOX21_p53_BLA_p4_viability: Viability Assessment in the Tox21 HCT-116 p53 Agonism Beta-lactamase Assay, Phase 4 (AID 2283597);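 also: hits lower the luminescence signal meaning cytotoxicity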
Outline: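 Cytotoxicity was inferred from loss of CellTiter-Glo luminescence. HCT116 cells had been dosed with compounds after 5 h plating, incubated 16 h at 37C and 5% CO2, and exposed to the CCF4-AM substrate for 2 h.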

[6] = target: Cellular tumor antigen p53 (Homo sapiens) (UniProt P04637); assay: TOX21_p53_BLA_p5_ratio: Tox21 HCT-116 p53 Agonism Beta-lactamase Assay, Ratio, Phase 5 (AID 2283599)
Outline: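 Beta-lactamase reporter ratio (blue 460 nm over green 530 nm, 405 nm excitation) after 2 h CCF4-AM loading, in HCT-116 cells exposed 16 h at 37 C to compounds pinned at 217-fold dilution. Increases relative to DMSO baseline scored.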

[7] = TOX21_p53_BLA_p5_viability: Viability Assessment in the Tox21 HCT-116 p53 Agonism Beta-lactamase Assay, Phase 5 (AID 2283600)
Outline: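 Luciferase-coupled ATP quantitation of cells treated for 16 h (37C, 5% CO2) with test chemicals delivered in DMSO via a 217-fold dilution; 4000 cells/well; reagent incubated 30 min at room temperature before luminescence reading.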

[8] = target: Cellular tumor antigen p53 (Homo sapiens) (UniProt P04637); assay: TOX21_p53_BLA_p4_ratio: Tox21 HCT-116 p53 Agonism Beta-lactamase Assay, Ratio, Phase 4 (AID 2283601)
Outline: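 Signal is the blue/green (460nm/530nm) ratio of cleaved versus uncleaved CCF4-AM substrate, read after 2 h substrate loading. Cells were HCT116 carrying the p53-responsive beta-lactamase reporter, dosed 16 h at 37C, 5% CO2; CellTiter-Glo measured in parallel.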

[9] = CCTE_Harrill_HTTr_Viability_MCF7: CCTE's 6-hour Cell Viability Assessment for the High-Throughput Transcriptomics (HTTr) Platform, in MCF-7 cells cultured in DMEM + 10% fetal bovine serum, Harrill Lab (AID 2284010; active = hit-call score of the fitted dose curve at least 0.9, where 1 is the maximum; inactive = score below 0.9)
Outline: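 Propidium iodide exclusion, imaged by high-content analysis, gauged viability after a six-hour exposure across eight concentrations. Cells were MCF-7 grown in DMEM with 10% fetal bovine serum; fits run in both directions against DMSO.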

[10] = CCTE_Harrill_HTTr_Apoptosis_MCF7: CCTE's 6-hour Apoptosis Assessment for the High-Throughput Transcriptomics (HTTr) Platform, in MCF-7 cells cultured in DMEM + 10% fetal bovine serum, Harrill Lab (AID 2284011; active = hit-call score of the fitted dose curve at least 0.9, where 1 is the maximum; inactive = score below 0.9)
Outline: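 MCF-7 cells in DMEM + 10% fetal bovine serum were exposed to chemicals for 6 hours over an eight-point dilution series. Caspase-3/7 activation was imaged by high content imaging with CellEvent Caspase 3/7 Green; bidirectional fitting used DMSO as baseline.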

[11] = CCTE_Harrill_HTTr_CellCount_MCF7: CCTE's Cell Proliferation Assessment for the High-Throughput Transcriptomics (HTTr) Platform, Harrill Lab (AID 2284012);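 also: cells exposed to compound for six hours; intended direction is loss of nuclei count meaning fewer cells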
Outline: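 Cell count from high-content imaging of Hoechst-labeled nuclei serves as viability/growth readout. Chemicals were applied to MCF-7 cells in eight concentrations for six hours, with fitting in both directions relative to DMSO.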

Measured: AC50

F/C(COc1ccc2c(c1)[nH]c1ccccc12)=C1/CN2CCC1CC2
active: [5] 27.3 µM
not listed: [9] | [10] | [11]
inactive: all other assays above

NCC(O)c1ccc(O)cc1 (configuration not stated)
not listed: [9] | [10] | [11]
inactive: all other assays above

CCCCCCCCCCCC[N+](C)(C)CCOc1ccccc1
active: [1] 28.1 µM and 30.3 µM | [2] 33.3 µM and 40.8 µM | [3] 53 µM and 22.3 µM | [4] 84.4 µM and 43.8 µM | [5] 37.5 µM and 16.3 µM | [6] 85.4 µM and 44.8 µM | [7] 54.3 µM and 33.6 µM | [8] 36.1 µM

CN
not listed: [9] | [10] | [11]
inactive: all other assays above

[H+].[H+].[Hg+2].[O-]B([O-])[O-].[c-]1ccccc1
active: [1] 7.89 µM | [2] 1.73 µM | [3] 0.975 µM | [4] 1.17 µM | [5] 8.43 µM | [6] 5.39 µM | [7] 4.94 µM | [8] 18.3 µM

CCOP(=S)(OCC)SC(CCl)N1C(=O)c2ccccc2C1=O (configuration not stated)
not listed: [9] | [10] | [11]
inactive: all other assays above

COc1ccc2c3c1O[C@H]1[C@@H](O)C=C[C@H]4[C@@H](C2)NCC[C@@]341
not listed: [9] | [10] | [11]
inactive: all other assays above

Oc1ccc(Cl)c(Cl)c1
not listed: [9] | [10] | [11]
inactive: all other assays above

Clc1ccc(CCC(Cn2ccnc2)Sc2c(Cl)cccc2Cl)cc1 (configuration not stated)
active: [4] 15.9 µM
not listed: [9] | [10] | [11]
inactive: all other assays above

CN(C)c1ccc(N)cc1
active: [2] 72 µM
not listed: [9] | [10] | [11]
inactive: all other assays above

O=C1c2ccccc2C(=O)C1C(=O)C(c1ccccc1)c1ccccc1
active: [2] 37.1 µM | [5] 44 µM | [8] 36.6 µM
inactive: [1] | [3] | [4] | [6] | [7]

C[C@H]1CC[C@]2(NC1)O[C@H]1C[C@H]3[C@@H]4CC[C@H]5C[C@@H](O[C@@H]6O[C@H](CO)[C@H](O[C@@H]7O[C@H](CO)[C@@H](O)[C@H](O[C@@H]8OC[C@@H](O)[C@H](O)[C@H]8O)[C@H]7O[C@@H]7O[C@H](CO)[C@@H](O)[C@H](O)[C@H]7O)[C@H](O)[C@H]6O)CC[C@]5(C)[C@H]4CC[C@]3(C)[C@H]1[C@@H]2C
active: [1] 4.84 µM | [2] 31.4 µM | [3] 5.23 µM | [4] 29.4 µM | [5] 4.05 µM | [6] 30.3 µM | [7] 6.08 µM | [8] 24 µM

CC(O)C(=O)[O][Hg][c]1ccccc1 (configuration not stated)
active: [1] 2.69 µM | [2] 9.88 µM | [3] 0.648 µM | [4] 2.21 µM | [5] 3.87 µM | [6] 2.92 µM | [7] 1.59 µM | [8] 5.92 µM

CCC(C)(S(=O)(=O)CC)S(=O)(=O)CC
not listed: [7] | [9] | [10] | [11]
inactive: all other assays above

COc1cccc2c1cc([N+](=O)[O-])c1c(C(=O)O)cc3c(c12)OCO3
active: [2] 1.75 µM | [3] 79.8 µM | [4] 6.78 µM | [6] 13.2 µM | [8] 3.74 µM
not listed: [7]
inactive: all other assays above

Nc1c(Br)cc([N+](=O)[O-])cc1[N+](=O)[O-]
inactive: [1] | [2] | [3] | [4] | [5] | [7]

COC(COC(N)=O)C1=C(N2CC2)C(=O)C(C)=C(N2CC2)C1=O (configuration not stated)
active: [2] 6.58 µM | [3] 18.2 µM | [4] 0.121 µM | [6] 0.219 µM | [8] 17.2 µM
inactive: [1] | [5]

N#CCCSCCC#N
not listed: [7] | [9] | [10] | [11]
inactive: all other assays above

C[C@]12C[C@H]3S[C@H]3C[C@@H]1CC[C@@H]1[C@@H]2CC[C@]2(C)[C@@H](O)CC[C@@H]12
inactive: [1] | [2] | [3] | [4] | [5] | [7]
